{
  "source": "PubChem BioAssay (NCI)",
  "note": "This is part of a sample that, as a whole, favours compounds with a hit. Of some 83,000 tested, about 20% had one in any assay.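 How to read the values: 0–100, growth inhibition (40 = 60% inhibited); 0, no net growth; -100 to 0, cell death (-40 = 40% of starting cells died; -100 = all dead).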 Calls of active or inactive are those of the source. How the source made its calls: active means growth percent below 10; inactive means the rest.",
  "data": [
    {"test_system": "NCI-H522 lung", "experiment": "NCI-60 one-dose screen, 48 h (100 = growth as untreated, 0 = no growth, -100 = all killed)", "conditions": "10 µM unless noted", "values": [
      {"smiles": "COc1ccc(C2CC(c3ccc(OC)c(OC)c3)=NN2C(=O)c2cc(OC)c(OC)c(OC)c2)c(OC)c1", "note": "(centres undefined)", "growth": "33.9% (inactive)"},
      {"smiles": "CCOC(=O)c1c2c(c(C)n1Cc1ccc(OC)cc1)-c1nc(N)ncc1CC2", "growth": "114% (inactive)"},
      {"smiles": "O=C1N(C2CCCCC2)C(=O)N1C1CCCCC1", "growth": "17.3% (inactive)"},
      {"smiles": "O=c1ccn(C2OC(CO)C(O)C2F)c(=O)[nH]1", "note": "(centres undefined)", "growth": "109% (inactive)"},
      {"smiles": "CCCn1cnc2c1c(=O)n(CCCCC(C)=O)c(=O)n2C", "growth": "113% (inactive)"},
      {"smiles": "CCCCc1nc(Cl)c(CO)n1Cc1ccc(-c2ccccc2-c2nn[nH]n2)cc1", "growth": "92.8% (inactive)"},
      {"smiles": "COc1ccc(C2CC(c3cccc(Nc4ccnc5cc(Cl)ccc45)c3)=NN2C=O)cc1", "note": "(centres undefined)", "growth": "-35.5% (active)"},
      {"smiles": "O=c1c(O)cccn1CCCNCCCN(CCCn1cccc(O)c1=O)CCCn1cccc(O)c1=O", "growth": "117% (inactive)"},
      {"smiles": "COc1ccc2nc(-c3ccc(-n4cncc4-c4ccc(OC)c(N)c4)cc3)sc2c1", "growth": "82% (inactive)"},
      {"smiles": "Cc1cc(NC(=O)Nc2cc(Cl)ccc2C)no1", "growth": "103% (inactive)"},
      {"smiles": "O=C1NCN(c2ccccc2)C12CCN(CCCC(c1ccc(F)cc1)c1ccc(F)cc1)CC2", "growth": "61.2% (inactive)"},
      {"smiles": "CCC(O)C(C)(C)C", "note": "(centres undefined)", "growth": "106% (inactive)"},
      {"smiles": "COc1ncc(-c2ccc3nccc(C#CCN4CCN(S(C)(=O)=O)CC4)c3c2)cc1NS(=O)(=O)c1ccc(F)cc1F", "growth": "-1.57% (active)"},
      {"smiles": "O=C(Nc1ccc(Cl)cc1)c1cc2c(cc1O)[nH]c1ccccc12", "growth": "-14.4% (active)"},
      {"smiles": "O=C1c2ccccc2C(=O)c2c1cccc2-n1nnc2ccccc21", "growth": "86% (inactive)"},
      {"smiles": "Cc1nn(-c2ccccc2)c2c1oc(=O)c1cc(Cl)ccc12", "growth": "113% (inactive)"},
      {"smiles": "CCC1=C(c2ccc(OC)cc2)C(C)(C)Oc2c1ccc(O)c2CN1CCCC1", "growth": "30.4% (inactive)"},
      {"smiles": "O=C(NCCc1ccccc1)C1CCC(=O)N1Cc1ccc(Br)cc1", "note": "(centres undefined)", "growth": "67.1% (inactive)"},
      {"smiles": "N#Cc1ccc(NC(=O)Nc2ccc(Oc3ccc(NC(=O)Nc4ccc(C#N)cc4)cc3)cc2)cc1", "growth": "-33.4% (active)"},
      {"smiles": "COc1ccc2c(c1)C(=O)c1c-2c(OCCN(C)C)nc2cc(OC)ccc12", "growth": "-22.1% (active)"},
      {"smiles": "O=C(Nc1cccc([N+](=O)[O-])c1)c1cccc(C(=O)Nc2cccc([N+](=O)[O-])c2)c1", "growth": "22.5% (inactive)"},
      {"smiles": "CCCCCCCCCCCCCCCCCC1=NC(C)(C)CN1CCO", "growth": "-58.2% (active)"},
      {"smiles": "COc1ccc(OC)c(NC(=O)c2cc3oc4ccccc4c3cc2O)c1", "growth": "90.6% (inactive)"},
      {"smiles": "CN1C(=O)/C(=C/c2nc(-c3cccc(F)c3)n3ccccc23)c2ccccc21", "growth": "40% (inactive)"},
      {"smiles": "O=C(CN1CCCCC1)Sc1nnc2sc3ccccc3n12", "growth": "99.5% (inactive)"},
      {"smiles": "C[C@]12CC[C@@H]3c4ccc(O)c([N+](=O)[O-])c4CC[C@H]3[C@@H]1CC[C@@H]2NS(=O)(=O)c1cccc(Br)c1", "growth": "-50.4% (active)"},
      {"smiles": "Cc1ccsc1/C=C/C1=NCCCN1C", "growth": "91% (inactive)"},
      {"smiles": "CCCCCCCCCCSc1ncnc2nc[nH]c12", "growth": "57.1% (inactive)"},
      {"smiles": "C[n+]1c2ccccc2c(NC2CCNCC2)c2[nH]c3ccccc3c21", "growth": "-73.2% (active)"},
      {"smiles": "COc1cccc2c1O/C(=C\\c1c([N+](=O)[O-])ncn1C)C2=O", "growth": "84.3% (inactive)"},
      {"smiles": "CC[C@@H]1OC(=O)[C@H](C)[C@@H](O[C@H]2C[C@@](C)(OC)[C@@H](O)[C@H](C)O2)[C@H](C)[C@@H](O[C@@H]2O[C@H](C)C[C@H](N(C)C)[C@H]2O)[C@](C)(O)C[C@@H](C)[C@@H]2N[C@@H](COCCOC)O[C@H]([C@H]2C)[C@]1(C)O", "growth": "98.6% (inactive)"},
      {"smiles": "O=C1C[C@@H]2/C(=C(O)\\C=C\\c3ccccc3)C(=O)C=C[C@@H]2O1", "growth": "-66.3% (active)"},
      {"smiles": "Cc1cc2c(cc1[N+](=O)[O-])NC(CNC(C)C)CC2", "note": "(centres undefined)", "growth": "105% (inactive)"},
      {"smiles": "CCCCN(CCCC)CCCOC(=O)c1ccc(N)cc1", "growth": "67% (inactive)"},
      {"smiles": "C=C(C[C@](O)(C(=O)/C=C/c1ccc(Cl)cc1)C(=O)OC)c1ccccc1", "growth": "66% (inactive)"},
      {"smiles": "CCN1C[C@@H](C)n2c(c(O)c3c(=O)n(Cc4ccc(F)c(Cl)c4)nc(C(=O)NC)c32)C1=O", "growth": "69.3% (inactive)"},
      {"smiles": "Cc1nnc(Nc2ccc(NC(=O)Nc3ccc(Cl)cc3)cc2)c2ccccc12", "growth": "30.3% (inactive)"}
    ]},
    {"test_system": "A549/ATCC NSCLC", "experiment": "NCI-60 one-dose screen, 48 h (100 = growth as untreated, 0 = no growth, -100 = all killed)", "conditions": "10 µM unless noted", "values": [
      {"smiles": "COc1ccc(C2CC(c3ccc(OC)c(OC)c3)=NN2C(=O)c2cc(OC)c(OC)c(OC)c2)c(OC)c1", "note": "(centres undefined)", "growth": "82.8% (inactive)"},
      {"smiles": "CCOC(=O)c1c2c(c(C)n1Cc1ccc(OC)cc1)-c1nc(N)ncc1CC2", "growth": "110% (inactive)"},
      {"smiles": "O=C1N(C2CCCCC2)C(=O)N1C1CCCCC1", "growth": "34.5% (inactive)"},
      {"smiles": "O=c1ccn(C2OC(CO)C(O)C2F)c(=O)[nH]1", "note": "(centres undefined)", "growth": "109% (inactive)"},
      {"smiles": "CCCn1cnc2c1c(=O)n(CCCCC(C)=O)c(=O)n2C", "growth": "95.8% (inactive)"},
      {"smiles": "CCCCc1nc(Cl)c(CO)n1Cc1ccc(-c2ccccc2-c2nn[nH]n2)cc1", "growth": "105% (inactive)"},
      {"smiles": "COc1ccc(C2CC(c3cccc(Nc4ccnc5cc(Cl)ccc45)c3)=NN2C=O)cc1", "note": "(centres undefined)", "growth": "25.5% (inactive)"},
      {"smiles": "O=c1c(O)cccn1CCCNCCCN(CCCn1cccc(O)c1=O)CCCn1cccc(O)c1=O", "growth": "105% (inactive)"},
      {"smiles": "COc1ccc2nc(-c3ccc(-n4cncc4-c4ccc(OC)c(N)c4)cc3)sc2c1", "growth": "93.5% (inactive)"},
      {"smiles": "Cc1cc(NC(=O)Nc2cc(Cl)ccc2C)no1", "growth": "108% (inactive)"},
      {"smiles": "O=C1NCN(c2ccccc2)C12CCN(CCCC(c1ccc(F)cc1)c1ccc(F)cc1)CC2", "growth": "57.8% (inactive)"},
      {"smiles": "CCC(O)C(C)(C)C", "note": "(centres undefined)", "growth": "94.2% (inactive)"},
      {"smiles": "COc1ncc(-c2ccc3nccc(C#CCN4CCN(S(C)(=O)=O)CC4)c3c2)cc1NS(=O)(=O)c1ccc(F)cc1F", "growth": "5.73% (active)"},
      {"smiles": "O=C(Nc1ccc(Cl)cc1)c1cc2c(cc1O)[nH]c1ccccc12", "growth": "30% (inactive)"},
      {"smiles": "O=C1c2ccccc2C(=O)c2c1cccc2-n1nnc2ccccc21", "growth": "116% (inactive)"},
      {"smiles": "Cc1nn(-c2ccccc2)c2c1oc(=O)c1cc(Cl)ccc12", "growth": "102% (inactive)"},
      {"smiles": "CCC1=C(c2ccc(OC)cc2)C(C)(C)Oc2c1ccc(O)c2CN1CCCC1", "growth": "67.1% (inactive)"},
      {"smiles": "O=C(NCCc1ccccc1)C1CCC(=O)N1Cc1ccc(Br)cc1", "note": "(centres undefined)", "growth": "79.1% (inactive)"},
      {"smiles": "N#Cc1ccc(NC(=O)Nc2ccc(Oc3ccc(NC(=O)Nc4ccc(C#N)cc4)cc3)cc2)cc1", "growth": "26.9% (inactive)"},
      {"smiles": "COc1ccc2c(c1)C(=O)c1c-2c(OCCN(C)C)nc2cc(OC)ccc12", "growth": "-43.6% (active)"},
      {"smiles": "O=C(Nc1cccc([N+](=O)[O-])c1)c1cccc(C(=O)Nc2cccc([N+](=O)[O-])c2)c1", "growth": "59.9% (inactive)"},
      {"smiles": "CCCCCCCCCCCCCCCCCC1=NC(C)(C)CN1CCO", "growth": "-28.9% (active)"},
      {"smiles": "COc1ccc(OC)c(NC(=O)c2cc3oc4ccccc4c3cc2O)c1", "growth": "88.4% (inactive)"},
      {"smiles": "CN1C(=O)/C(=C/c2nc(-c3cccc(F)c3)n3ccccc23)c2ccccc21", "growth": "44.9% (inactive)"},
      {"smiles": "O=C(CN1CCCCC1)Sc1nnc2sc3ccccc3n12", "growth": "109% (inactive)"},
      {"smiles": "C[C@]12CC[C@@H]3c4ccc(O)c([N+](=O)[O-])c4CC[C@H]3[C@@H]1CC[C@@H]2NS(=O)(=O)c1cccc(Br)c1", "growth": "19% (inactive)"},
      {"smiles": "Cc1ccsc1/C=C/C1=NCCCN1C", "growth": "99.7% (inactive)"},
      {"smiles": "CCCCCCCCCCSc1ncnc2nc[nH]c12", "growth": "58.5% (inactive)"},
      {"smiles": "C[n+]1c2ccccc2c(NC2CCNCC2)c2[nH]c3ccccc3c21", "growth": "1.98% (active)"},
      {"smiles": "COc1cccc2c1O/C(=C\\c1c([N+](=O)[O-])ncn1C)C2=O", "growth": "99.8% (inactive)"},
      {"smiles": "CC[C@@H]1OC(=O)[C@H](C)[C@@H](O[C@H]2C[C@@](C)(OC)[C@@H](O)[C@H](C)O2)[C@H](C)[C@@H](O[C@@H]2O[C@H](C)C[C@H](N(C)C)[C@H]2O)[C@](C)(O)C[C@@H](C)[C@@H]2N[C@@H](COCCOC)O[C@H]([C@H]2C)[C@]1(C)O", "growth": "100% (inactive)"},
      {"smiles": "O=C1C[C@@H]2/C(=C(O)\\C=C\\c3ccccc3)C(=O)C=C[C@@H]2O1", "growth": "36.7% (inactive)"},
      {"smiles": "Cc1cc2c(cc1[N+](=O)[O-])NC(CNC(C)C)CC2", "note": "(centres undefined)", "growth": "104% (inactive)"},
      {"smiles": "CCCCN(CCCC)CCCOC(=O)c1ccc(N)cc1", "growth": "70.9% (inactive)"},
      {"smiles": "C=C(C[C@](O)(C(=O)/C=C/c1ccc(Cl)cc1)C(=O)OC)c1ccccc1", "growth": "74.4% (inactive)"},
      {"smiles": "CCN1C[C@@H](C)n2c(c(O)c3c(=O)n(Cc4ccc(F)c(Cl)c4)nc(C(=O)NC)c32)C1=O", "growth": "11% (inactive)"},
      {"smiles": "Cc1nnc(Nc2ccc(NC(=O)Nc3ccc(Cl)cc3)cc2)c2ccccc12", "growth": "26.4% (inactive)"}
    ]}
  ]
}
